Most compounds without a hit are left out; they make up all but 3% or so of the library.
CSC inhib – cancer stem cell inhibition; cancer stem cell-like cells viability, luminescence; inhibition, % at 7.5 µM; 300,000 compounds, 1.1% hits; AID 2717; in the data active = inhibition above about 75%; inconclusive = no clear call, values can overlap the other calls; tested in HMLE shEcad cells
aSyn 5UTR inh – 5' untranslated region of α-synuclein, MLPCN primary screen | alpha-synuclein 5'UTR reporter, inhibitor activity | inhibition, % (tested at 7.5 µM) | 300,000 compounds, 0.82% hits | AID 1813; in the data active = inhibition above about 60%; inconclusive = no clear call, values can overlap the other calls;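 also: H4 neuroglioblastoma cells stably carrying SNCA 5'UTR luciferase fusion; 0% = DMSO wells and 100% = positive control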
KLF5 inhibitor – inhibitors of KLF5 expression | DLD-1 KLF5 promoter-luciferase reporter, luminescence | 290,000 compounds, 0.23% hits | inhibition, % at 5 µM;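 active = inhibition above a per-plate limit of that plate's mean compound inhibition plus 3 SD, cut at about 60% in these data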;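 also: 0% = DMSO wells and 100% = LY294002 at 200 µM; higher means less KLF5 promoter-driven luciferase light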
IEC-6 tox – IEC-6 cytotoxicity, counter-screen for KLF5 inhibitors. luminescence viability. inhibition, % at 5 µM. 290,000 compounds, 0.78% hits. AID 1825; in the data active = inhibition above about 22%;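 also: 0% = plate median of test compound wells and 100% = cytotoxic reference compound wells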
SKKanGAS inh – inhibitors of SKKanGAS S. pyogenes growth in kanamycin (SK-promoter or general growth effect); BacTiter-Glo, 6 h; inhibition, % at 7.5 µM; 300,000 compounds, 1.3% hits; AID 1662;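 active = mean replicate score, as percent of positive control median, at least 50; inconclusive = mean below 50 but one replicate at or above 50; inactive = mean and every replicate below 50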;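 also: strain carries kanamycin resistance gene driven by streptokinase promoter and grows in 40 µg/ml kanamycin; loss of luminescence reflects streptokinase promoter inhibition or plain growth inhibition; 0% = median of DMSO wells and 100% = positive control at its reference dose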
The depositor's hits bear a star; ? = inconclusive; . = no result given.

SMILES	CSC inhib	aSyn 5UTR inh	KLF5 inhibitor	IEC-6 tox	SKKanGAS inh
CCOc1ccc(NC(=S)Nc2ccc(OCc3ccccc3)cc2)cc1	-5.5	-31.7	-19.3	-0.2	2.6
CC(C)N1CN(c2ccccc2)C(=S)N(c2ccccc2)C1	13.6	-2.6	-21.1	0.4	2.1
COc1ccc(/C=N/NC(=O)c2cnccn2)cc1O	2.1	-62.9	-29.1	3.3	0.2
Cc1cc(NC(=O)c2cc3ccccc3o2)ccc1NC(=O)c1ccccc1	18.1	-37.3	-45.8	-0.6	-1.7
CN1CCN(C(=S)NC(=O)c2ccc(C(C)(C)C)cc2)CC1	0.1	-21.1	12.3	10.0	-1.7
CC(C)CNC(=O)c1ccccc1N(Cc1ccccc1)S(C)(=O)=O	-13.6	2.9	-36.1	1.6	2.1
CCN1CCN(c2cc(-c3ccccc3)nc3cc(-c4cccc(F)c4)nn23)CC1	?	19.8	-20.3	-6.9	19.6
CC(=O)Nc1ccc(-c2csc(NC(=O)CCCc3cccs3)n2)cc1	75.1*	-44.9	-37.5	-2.8	-7.6
O=C(Cn1c2ccccc2c(=O)c2ccccc21)N/N=C/c1ccc(N2CCCC2)c([N+](=O)[O-])c1	112.6*	111.0*	-7.8	0.6	-14.6
CCC(=O)NNC(=S)NC(=O)c1ccc(C)cc1	-7.9	-38.8	-54.8	-4.1	22.1
COc1ccc(N2CCN(C(=O)c3cccc(NC(=O)c4ccco4)c3)CC2)cc1	-12.3	13.3	-6.4	-3.3	2.8
CCCOc1ccc(/C=N/NC(=S)Nc2ccccc2[N+](=O)[O-])c(O)c1	88.5*	100.6*	34.9	-0.8	101.9*
Brc1ccc(-c2nc(-c3ccccn3)no2)o1	11.8	79.5*	-25.4	6.8	6.8
COc1ccc(-c2oc(NC(=O)CSc3ncn[nH]3)c(C#N)c2-c2ccc(OC)cc2)cc1	56.0	5.8	4.0	6.2	70.0*
Cc1ccnc(NS(=O)(=O)c2ccc(NC(=O)c3cc(-c4ccc(Br)cc4)nc4ccccc34)cc2)n1	22.5	-25.0	-3.4	1.4	62.1*
CCOC(=O)C1=C(C)n2c(s/c(=C/c3cccc([N+](=O)[O-])c3)c2=O)=NC1c1ccc(O)c(OC)c1 (centres undefined)	-5.0	-39.2	4.0	0.3	67.4*
CCOC(=O)Cc1csc(NS(=O)(=O)c2ccc([N+](=O)[O-])cc2)n1	3.7	-9.2	-15.1	2.3	10.8
O=C(CCOc1ccccc1)N1CCN(c2ccc(O)cc2)CC1	82.0*	-14.2	-18.5	-0.1	-5.3
O=[N+]([O-])c1ccc(O)c(/C=N/Nc2ncnc3c2cnn3-c2ccccc2)c1	104.1*	66.3*	14.8	3.1	87.9*
CCCCCOc1ccc(Br)cc1CSC(=N)N	.	27.8	24.6	49.4*	-2.8
O=C(COc1ccc(-c2ccccc2)cc1)N1CCN(C(=O)c2cccs2)CC1	-3.1	14.5	-24.6	-0.2	-11.7
COc1ccccc1-c1cn[nH]c1-c1ccc(OCc2ccccc2F)cc1O	93.4*	8.5	-17.1	-9.9	?
Cc1cccc(CSC(Nc2ccc(F)cc2)=C(C#N)C#N)c1	-25.7	32.1	-3.8	13.3	20.5
Cc1ccc(CSc2ccc(-c3ccc4c(c3)OCO4)nn2)cc1	79.0*	-2.3	-32.1	-2.4	-4.8
CN(C)c1ccc(N=Nc2cccc(F)c2)cc1	13.6	-106.5	-98.4	6.6	11.3
SMILES	CSC inhib	aSyn 5UTR inh	KLF5 inhibitor	IEC-6 tox	SKKanGAS inh
Cc1cnc(NC(=O)c2sc3ccccc3c2Cl)s1	2.0	?	-89.0	-1.1	27.1
COc1ccc(S(=O)(=O)N2c3ccccc3OCC2c2ccccc2)cc1 (centres undefined)	42.9	-11.1	16.7	0.6	30.1
N#Cc1c(-c2ccc(Cl)cc2)ccn2nc(C3CCCCC3)nc12	.	-164.1	-8.6	0.7	7.5
Cc1onc(-c2ccccc2Cl)c1C(=O)OCC(=O)N1CCN(c2ccccc2)CC1	.	-1.8	.	.	47.6
CCCOC(=O)c1ccc(Oc2c(-c3ccc(OC)cc3O)n[nH]c2C)cc1	131.6*	11.8	-14.9	0.5	61.2*
O=C(CNc1cccc2ccccc12)N/N=C/c1ccc([N+](=O)[O-])o1	13.4	10.9	-10.8	-0.9	131.4*
COC(=O)c1ccc(S(=O)(=O)NC(C)(C)C)n1C	-1.8	-3.8	14.3	7.5	-2.0
CCN(CC)C(=O)Cn1cnc2sc(C(=O)NCCCN3CCOCC3)c(C)c2c1=O	-1.2	10.4	-21.5	-1.1	3.2
Cc1sc2cc3c(c(C(=O)c4ccccc4)[n+]2c1C)-c1cccc2cccc-3c12	35.0	37.4	-0.7	5.8	55.1*
COc1cc(Br)c(/C=C/c2ccc3cccc(O)c3n2)cc1OC	17.0	8.1	-32.3	-1.7	85.1*
COCCN(CC(=O)Nc1cccc(C)c1C)C(=O)C1(c2ccc(Cl)cc2)CCC1	11.8	.	.	.	.
COc1ccc(-n2nc(C(=O)c3cccs3)cc(-c3nc4ccccc4[nH]3)c2=N)cc1	48.6	-31.6	-24.8	-6.4	58.4*
CC(=O)n1cc(N(C(=O)CCl)c2ccccc2)c2ccccc21	23.4	106.3*	-15.9	6.4	-3.2
Cc1cccc(CN2CCN(C(=O)CN(C)C(C)C(=O)Nc3ccc(C(N)=O)cc3)CC2)c1 (centres undefined)	-7.4	.	.	.	.
CC(/C=N/NC(=O)CSc1ccccn1)=C\c1ccc(C(C)C)cc1	-16.3	-253.6	-50.0	-2.8	36.3
O=c1c2ccccc2sn1-c1cc(S(=O)(=O)N2CCOCC2)ccc1N1CCOCC1	.	31.5	3.8	3.3	75.6*
COc1ccc(-c2cn[nH]c2-c2ccc(OCc3ccccc3)cc2O)cc1OC	43.5	28.8	4.4	12.0	11.8
C#CCOCCOCCOCCNc1nc(N2CCN(C(=O)CCCCCCCCCCNC(=O)[C@H](CO)n3cc(CCCSC)nn3)CC2)nc(N2CCN(C(=O)CCCCCCCCCCNC(=O)[C@H](CCCCN)n3cc(C[C@@H](C)CC)nn3)CC2)n1	126.6*	110.1*	.	.	28.3
COc1ccc(CCN2CC(C(=O)NCCc3ccccn3)CCC2=O)cc1 (centres undefined)	-8.9	8.0	-14.6	-2.2	49.8*
CN(Cc1ccccc1)C(=O)C1CCN(S(=O)(=O)c2ccc(-n3cnnn3)cc2)CC1	.	19.2	-12.2	-1.1	-5.3
COc1cccc2sc(Nc3nnc(-c4ccccc4Cl)o3)nc12	71.3	66.3*	-18.9	3.1	90.7*
COC(=O)C1(C)CCC(C(=O)Nc2ccccc2)C1(C)C (centres undefined)	-14.0	62.0*	.	.	-8.7
O=C(Nc1ccccc1)C1=C[C@@H](c2csc3ccccc23)C[C@@H](OCc2ccc(CO)cc2)O1	85.6*	28.4	7.3	3.0	19.9
Cc1ccc(-c2nc(Nc3ccc(N4CCOCC4)cc3)c3ccccc3n2)cc1	89.7*	-8.3	-28.6	2.6	41.2
CCn1c(CN2CCN(C(c3ccccc3)c3ccccc3)CC2)nc2c1c(=O)n(C)c(=O)n2C	5.9	10.0	-38.8	-6.4	1.0
O=C(NCCCSc1ccccc1)c1cc(Br)ccc1O	79.5*	10.6	-2.0	-4.1	6.9
Cc1ccc(N2C(=O)C3CC(c4ccccc4)=C4C5C=CC(C6C(=O)N(c7ccc(C)cc7)C(=O)C56)C4C3C2=O)cc1 (centres undefined)	-7.9	15.3	-12.0	-3.2	65.4*
N#CN1CCC(NS(=O)(=O)c2ccc(C(F)(F)F)cc2)C1 (centres undefined)	23.0	.	.	.	.
